Values joined by “and” are separate entries in the source; they are usually repeats but may differ in a detail not shown here. Identical values can stand only once. Where a structure was tested more than once in an assay, its records may differ in their call. Active and inactive are the calls of the source.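 Rule for the calls, unless noted: active = compounds whose cell count with miR-34 switched on is under 0.7 times the count with it off; inactive = the rest.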

The nature of test [1]: viability loss with induced miR-34 in A549 – imaging, A549 dox-inducible miR-34, nuclei and caspase counts, primary screen (AID 1347080). As to conditions: A549 miR-34 inducible, Hoechst nuclei count, 48 h.
A short description of test [2]: MELAS cybrid and Rieske KO viability enhancers – cell-based, MELAS cybrids, Rieske KO mouse fibroblasts, CellTiter-Glo, primary screen (AID 1508586;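 active = mean z-score across replicates of 1.96 or higher in either the MELAS or the Rieske mutant cell line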;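 note: z relative to plate mean and SD of compound and empty wells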). To be noted: low glucose.
The mark [3] stands for this setting: stronger effect = lower value, cell number ratio, induced over uninduced.
Setting [4] is: measured here: relative caspase fold change +Dox/-Dox.
Setting [5] is: measured here: total cells with miR-34 induction, stronger effect = lower value.
Where [6] appears, read: measured here: total cells without miR-34 induction.
[7] abbreviates: MELAS cybrid survival, CellTiter-Glo 48 h, stronger effect = higher value.
Setting [8] is: Rieske KO mouse fibroblast survival, CellTiter-Glo 72 h.
Note: test concentration not given here.

For `O=C(O)c1cc(=O)c2ccccc2o1`, the fold change in test [1] (setting [3]) is 0.884 (inactive); in test [1] (setting [4]), 1.39. In addition, the results for the cell count in test [1] (setting [5]) and in test [1] (setting [6]) were 8030 and 9090, respectively. The figures for the z-score in test [2] (setting [7]) and in test [2] (setting [8]) were -0.239 (inactive) and -0.17, respectively.
For `Cc1cc(-c2ccccc2)nnc1NCCN1CCOCC1`, the fold change in test [1] (setting [3]) is 0.881 (inactive) and 0.888 (inactive); in test [1] (setting [4]), 0.934 and 3.7. The cell count in test [1] (setting [5]) is 8700 and 11800; in test [1] (setting [6]), 9870 and 13300. The figures for the z-score in test [2] (setting [7]) and in test [2] (setting [8]) were 0.442 (inactive) and 0.39, respectively.
For the molecule `NC(=O)N/N=C/c1ccc([N+](=O)[O-])o1`, the fold change was 0.848 (inactive) and 0.979 (inactive) in test [1] (setting [3]); 1.31 and 0.64 in test [1] (setting [4]). Further, the cell count in test [1] (setting [5]) was 7760 and 9710; in test [1] (setting [6]) it was 9150 and 9920. Further, the z-score in test [2] (setting [7]) was -0.906 (inactive); in test [2] (setting [8]), -1.1.
For the molecule `CN1CCOC(c2ccccc2)c2ccccc2C1` (stereo unspecified), the fold change in test [1] (setting [3]) was 0.979 (inactive) and 0.925 (inactive); in test [1] (setting [4]) it was 1.1 and 3.08. Moreover, the cell count in test [1] (setting [5]) was 8830 and 11200; in test [1] (setting [6]), 9020 and 12100. Further, the z-score in test [2] (setting [7]) was 0.332 (inactive); in test [2] (setting [8]), 0.617.
As for `OC(CCN1CCCCC1)(c1ccccc1)c1ccccc1`, the results for the fold change in test [1] (setting [3]) and in test [1] (setting [4]) were 0.941 (inactive) and 1.61, respectively. The cell count in test [1] (setting [5]) came out at 9230; in test [1] (setting [6]) it was 9810. Moreover, the figures for the z-score in test [2] (setting [7]) and in test [2] (setting [8]) were -1.04 (inactive) and -0.829, respectively.
Consider `CN1CCN(C(c2ccccc2)c2ccccc2)CC1`, for which the fold change in test [1] (setting [3]) was 0.854 (inactive) and 1.14 (inactive) and 0.917 (inactive); in test [1] (setting [4]), 1.3 and 0.825 and 1.5. The cell count in test [1] (setting [5]) is 8120 and 9280 and 11100; in test [1] (setting [6]), 9500 and 8140 and 12100. The z-score was -0.157 (inactive) and 0.0064 (inactive) in test [2] (setting [7]); -0.181 and 0.467 in test [2] (setting [8]).
Turning to `COc1cc(C)nc(-n2nc(C)cc2OC)n1`, the fold change in test [1] (setting [3]) is 0.917 (inactive) and 1.02 (inactive); in test [1] (setting [4]), 1.25 and 2.09. Further, the cell count was 8860 and 9160 in test [1] (setting [5]); 9670 and 8950 in test [1] (setting [6]). The z-score was 0.813 (inactive) in test [2] (setting [7]) and 0.154 in test [2] (setting [8]).
Turning to `Cn1c(=O)c2c(ncn2CCO)n(C)c1=O`, the fold change is 0.968 (inactive) in test [1] (setting [3]) and 1.24 in test [1] (setting [4]). Further, the cell count in test [1] (setting [5]) amounted to 8860; in test [1] (setting [6]), 9160. Besides, the z-score was -0.0698 (inactive) in test [2] (setting [7]) and -0.0506 in test [2] (setting [8]).
In the case of `O=C(O)P(=O)(O)O`, the fold change in test [1] (setting [3]) was 0.897 (inactive) and 0.894 (inactive); in test [1] (setting [4]), 0.852 and 3.28. Besides, the cell count in test [1] (setting [5]) was 8080 and 11700; in test [1] (setting [6]) it was 9010 and 13100. The z-score in test [2] (setting [7]) was -0.331 (inactive); in test [2] (setting [8]) it was -0.123.
As to `Cc1c(N(C)C)c(=O)n(-c2ccccc2)n1C`, the fold change in test [1] (setting [3]) is 0.875 (inactive) and 0.837 (inactive); in test [1] (setting [4]), 1.16 and 0.645 and 2.71. Also, the cell count in test [1] (setting [5]) is 7950 and 7780 and 11100; in test [1] (setting [6]) it was 9080 and 9290 and 12700. For the same molecule, the z-score is -0.0296 (inactive) and -0.452 (inactive) in test [2] (setting [7]); -0.137 and 0.114 in test [2] (setting [8]).
For `O=C1c2cccc(O)c2C(=O)c2c(O)cccc21`, the fold change in test [1] (setting [3]) is 0.868 (inactive); in test [1] (setting [4]) it was 4.67. For the same molecule, the figures for the cell count in test [1] (setting [5]) and in test [1] (setting [6]) were 9530 and 11000, respectively. The z-score in test [2] (setting [7]) was 0.3 (inactive); in test [2] (setting [8]), 0.397.
With `Nc1c2ccccc2nc2ccccc12`, the fold change in test [1] (setting [3]) was 2.19 (inactive); in test [1] (setting [4]), 1. The cell count was found to be 782 in test [1] (setting [5]) and 356 in test [1] (setting [6]). The z-score in test [2] (setting [7]) was 2.4 (active); in test [2] (setting [8]), -1.96.
Consider `Cc1ccc(C(=O)c2ccc(CC(=O)O)n2C)cc1`, for which the fold change is 0.916 (inactive) and 0.846 (inactive) and 0.923 (inactive) in test [1] (setting [3]); 1.2 and 2.52 and 1.03 in test [1] (setting [4]). Further, the cell count in test [1] (setting [5]) was 9430 and 10400 and 9670; in test [1] (setting [6]), 10300 and 12300 and 10500. Besides, the z-score was 0.498 (inactive) and 0.311 (inactive) in test [2] (setting [7]); 0.161 and -0.684 in test [2] (setting [8]).
As to `CC(C)(O)c1ccccc1CC[C@@H](SCC1(CC(=O)O)CC1)c1cccc(/C=C/c2ccc3ccc(Cl)cc3n2)c1`, the fold change is 0.896 (inactive) in test [1] (setting [3]) and 1.4 in test [1] (setting [4]). The figures for the cell count in test [1] (setting [5]) and in test [1] (setting [6]) were 9780 and 10900, respectively. In addition, the z-score in test [2] (setting [7]) is 0.313 (inactive) and -0.452 (inactive); in test [2] (setting [8]), 0.134 and -0.566.
`COc1cc(C(=O)NCc2ccc(OCCN(C)C)cc2)cc(OC)c1OC`: the fold change was 0.938 (inactive) and 0.925 (inactive) and 0.912 (inactive) in test [1] (setting [3]); 0.8 and 0.443 and 2.44 in test [1] (setting [4]). In addition, the cell count in test [1] (setting [5]) was 8110 and 8000 and 11800; in test [1] (setting [6]) it was 8650 and 12900. The z-score is 3.55 (active) and 0.307 (inactive) in test [2] (setting [7]); -0.723 and -0.201 in test [2] (setting [8]).
Turning to `CN1CCC(=C2c3ccccc3Sc3ccccc32)CC1`, the fold change in test [1] (setting [3]) is 0.873 (inactive); in test [1] (setting [4]), 1.16. Moreover, the cell count was found to be 7410 in test [1] (setting [5]) and 8480 in test [1] (setting [6]). In addition, the z-score in test [2] (setting [7]) is 0.363 (inactive); in test [2] (setting [8]) it was 0.395.
For the molecule `CN1C(C)(C)CCCC1(C)C`, the fold change is 0.888 (inactive) in test [1] (setting [3]) and 1 in test [1] (setting [4]). In addition, the cell count in test [1] (setting [5]) was 9180; in test [1] (setting [6]), 10300. Moreover, the values for the z-score in test [2] (setting [7]) and in test [2] (setting [8]) were -0.15 (inactive) and 1.08, respectively.
Turning to `CCOc1ccc(NC(C)=O)cc1`, the fold change was 0.886 (inactive) and 0.916 (inactive) in test [1] (setting [3]); 1.49 and 0.787 and 3.07 in test [1] (setting [4]). Besides, the cell count in test [1] (setting [5]) is 9560 and 7800 and 11500; in test [1] (setting [6]), 10800 and 8520 and 12600. The z-score in test [2] (setting [7]) was -0.475 (inactive) and -0.0201 (inactive); in test [2] (setting [8]), -0.108 and 0.061.
As to `CCCCN(CCCC)CCCOC(=O)c1ccc(N)cc1`, the fold change in test [1] (setting [3]) was 0.866 (inactive) and 0.888 (inactive); in test [1] (setting [4]) it was 2.02 and 4.13. Moreover, the cell count is 8920 and 11400 in test [1] (setting [5]); 10300 and 12800 in test [1] (setting [6]). For the same molecule, the figures for the z-score in test [2] (setting [7]) and in test [2] (setting [8]) were 0.278 (inactive) and -0.637, respectively.
As for `CC(=O)OCC(=O)[C@@]1(O)[C@H](C)C[C@H]2[C@@H]3CCC4=CC(=O)C=C[C@]4(C)[C@@]3(F)[C@@H](O)C[C@@]21C`, the fold change in test [1] (setting [3]) was 0.93 (inactive); in test [1] (setting [4]), 1.03. For the same molecule, the cell count in test [1] (setting [5]) was 6000; in test [1] (setting [6]), 6450. The results for the z-score in test [2] (setting [7]) and in test [2] (setting [8]) were -0.294 (inactive) and 0.00126, respectively.
Take `CCCCC1C(=O)N(c2ccccc2)N(c2ccc(O)cc2)C1=O` (stereo unspecified): the fold change is 0.952 (inactive) and 0.848 (inactive) in test [1] (setting [3]); 0.53 and 1.48 in test [1] (setting [4]). Moreover, the cell count in test [1] (setting [5]) is 8300 and 10300; in test [1] (setting [6]), 8720 and 12100. The z-score in test [2] (setting [7]) is -1.46 (inactive); in test [2] (setting [8]), -1.25.
